# This is a sample that favours compounds with a hit; in the whole collection about 3.6% have one here.
# Pf apPOL block = Pf-apPOL DNA polymerase inhibition | AID 1794808 | Recombinant Pf-apPOL, molecular beacon fluorescence, 1.5 h | 210,000 compounds, 0.25% hits | inhibition, % at 10 µM
# mHTT CaM bind = disrupts binding of mutant huntingtin to calmodulin. P42858. AlphaScreen His-mHTT/GST-CaM binding, luminescence. inhibition, % at 15 µM. 190,000 compounds, 3.6% hits. AID 1671202;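 also: 0% = both proteins with DMSO and 100% = one protein alone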
# Target sequence (P42858 whole entry, looked up, stated change not applied): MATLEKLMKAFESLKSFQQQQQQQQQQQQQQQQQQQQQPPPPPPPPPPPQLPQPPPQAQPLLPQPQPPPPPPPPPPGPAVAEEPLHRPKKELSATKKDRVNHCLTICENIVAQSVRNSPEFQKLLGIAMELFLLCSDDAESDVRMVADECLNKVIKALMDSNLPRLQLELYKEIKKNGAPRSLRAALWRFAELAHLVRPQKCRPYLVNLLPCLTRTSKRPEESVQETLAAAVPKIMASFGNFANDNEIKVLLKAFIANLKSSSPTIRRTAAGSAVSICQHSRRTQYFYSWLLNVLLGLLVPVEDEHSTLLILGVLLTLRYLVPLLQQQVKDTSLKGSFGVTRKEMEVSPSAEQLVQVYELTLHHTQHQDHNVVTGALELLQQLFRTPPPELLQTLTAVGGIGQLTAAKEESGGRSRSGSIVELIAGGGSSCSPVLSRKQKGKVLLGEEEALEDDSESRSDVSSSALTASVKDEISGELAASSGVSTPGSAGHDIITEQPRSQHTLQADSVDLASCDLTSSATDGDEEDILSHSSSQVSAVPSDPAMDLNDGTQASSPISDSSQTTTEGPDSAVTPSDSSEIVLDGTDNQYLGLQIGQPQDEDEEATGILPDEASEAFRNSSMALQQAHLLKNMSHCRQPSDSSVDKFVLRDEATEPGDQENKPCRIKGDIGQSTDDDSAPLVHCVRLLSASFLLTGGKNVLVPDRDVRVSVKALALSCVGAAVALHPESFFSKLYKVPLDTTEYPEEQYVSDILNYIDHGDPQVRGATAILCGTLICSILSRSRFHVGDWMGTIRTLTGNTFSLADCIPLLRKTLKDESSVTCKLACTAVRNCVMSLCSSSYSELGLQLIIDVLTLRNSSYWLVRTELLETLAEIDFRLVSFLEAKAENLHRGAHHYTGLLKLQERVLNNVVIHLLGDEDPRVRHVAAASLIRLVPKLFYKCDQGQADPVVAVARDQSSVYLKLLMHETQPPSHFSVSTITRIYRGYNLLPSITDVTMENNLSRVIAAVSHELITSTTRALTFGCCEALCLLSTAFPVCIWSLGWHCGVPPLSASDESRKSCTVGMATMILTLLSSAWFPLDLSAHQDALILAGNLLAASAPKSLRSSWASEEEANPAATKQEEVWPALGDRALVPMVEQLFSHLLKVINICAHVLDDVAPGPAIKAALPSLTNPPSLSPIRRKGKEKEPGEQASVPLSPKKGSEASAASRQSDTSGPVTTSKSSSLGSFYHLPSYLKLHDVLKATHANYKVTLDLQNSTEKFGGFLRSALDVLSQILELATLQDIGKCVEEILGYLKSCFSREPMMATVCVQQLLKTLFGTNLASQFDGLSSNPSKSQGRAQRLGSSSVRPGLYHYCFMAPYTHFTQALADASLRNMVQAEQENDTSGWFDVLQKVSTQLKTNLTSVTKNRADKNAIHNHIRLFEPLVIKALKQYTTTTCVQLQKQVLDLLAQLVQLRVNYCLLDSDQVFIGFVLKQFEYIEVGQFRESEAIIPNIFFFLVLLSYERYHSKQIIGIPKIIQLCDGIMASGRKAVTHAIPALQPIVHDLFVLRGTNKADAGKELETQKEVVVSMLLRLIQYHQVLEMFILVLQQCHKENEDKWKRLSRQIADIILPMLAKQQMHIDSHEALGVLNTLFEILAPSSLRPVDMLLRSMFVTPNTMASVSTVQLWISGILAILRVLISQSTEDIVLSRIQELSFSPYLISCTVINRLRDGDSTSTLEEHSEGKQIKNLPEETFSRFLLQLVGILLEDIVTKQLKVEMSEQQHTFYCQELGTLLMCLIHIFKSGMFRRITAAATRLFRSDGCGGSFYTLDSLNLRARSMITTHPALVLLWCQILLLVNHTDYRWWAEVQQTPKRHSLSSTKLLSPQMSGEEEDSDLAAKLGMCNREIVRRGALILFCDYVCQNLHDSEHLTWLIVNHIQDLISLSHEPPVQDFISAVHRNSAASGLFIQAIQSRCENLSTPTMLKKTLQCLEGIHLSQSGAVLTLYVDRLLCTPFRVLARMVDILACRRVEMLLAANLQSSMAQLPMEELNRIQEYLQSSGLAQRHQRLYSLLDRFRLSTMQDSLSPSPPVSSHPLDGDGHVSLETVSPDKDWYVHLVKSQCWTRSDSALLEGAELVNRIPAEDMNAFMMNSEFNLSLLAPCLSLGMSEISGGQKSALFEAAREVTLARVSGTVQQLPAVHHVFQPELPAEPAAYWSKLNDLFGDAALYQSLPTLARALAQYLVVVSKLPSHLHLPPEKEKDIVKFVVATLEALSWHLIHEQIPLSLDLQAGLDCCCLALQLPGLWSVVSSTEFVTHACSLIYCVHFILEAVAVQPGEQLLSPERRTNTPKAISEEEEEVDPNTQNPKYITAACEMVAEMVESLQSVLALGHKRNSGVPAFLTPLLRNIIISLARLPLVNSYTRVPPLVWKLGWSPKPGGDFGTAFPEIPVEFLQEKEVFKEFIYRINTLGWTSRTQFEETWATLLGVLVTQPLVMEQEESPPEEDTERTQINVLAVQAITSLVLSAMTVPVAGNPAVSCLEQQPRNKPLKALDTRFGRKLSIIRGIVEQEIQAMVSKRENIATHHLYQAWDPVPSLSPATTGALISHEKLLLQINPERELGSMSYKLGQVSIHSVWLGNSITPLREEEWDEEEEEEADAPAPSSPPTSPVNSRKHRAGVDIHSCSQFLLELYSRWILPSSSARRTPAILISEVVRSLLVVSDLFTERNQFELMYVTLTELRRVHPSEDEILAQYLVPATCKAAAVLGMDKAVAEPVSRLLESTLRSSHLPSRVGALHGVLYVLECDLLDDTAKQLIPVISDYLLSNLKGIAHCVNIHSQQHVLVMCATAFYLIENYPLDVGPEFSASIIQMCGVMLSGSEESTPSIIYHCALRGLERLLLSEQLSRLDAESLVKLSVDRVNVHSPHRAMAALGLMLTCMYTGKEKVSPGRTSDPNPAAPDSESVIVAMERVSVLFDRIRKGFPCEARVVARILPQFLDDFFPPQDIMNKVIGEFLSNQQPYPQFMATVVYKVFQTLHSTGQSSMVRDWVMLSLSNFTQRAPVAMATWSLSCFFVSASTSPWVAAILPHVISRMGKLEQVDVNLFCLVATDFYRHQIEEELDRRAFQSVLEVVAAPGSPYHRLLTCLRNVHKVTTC
# Starred values were filed as active, the others as inactive; . = not tested or not shown; ! = not active in a repeat. Rule as the data show it: active = inhibition above about 50%; inactive = the rest.
SMILES,Pf apPOL block,mHTT CaM bind
COc1cc(C(=O)N2CCC(n3cnc4ccccc43)CC2)ccc1C,-7,12
CC1=NN(c2ccccc2)C(=O)/C1=C/c1ccc(O)c(Cl)c1,1,22
CCOc1ccccc1NC(=O)c1c(NC(=O)CNCC2CCCO2)sc2c1CCC2 (stereo unspecified),-2,3
COc1ccc(C2CC(c3cccc(F)c3)=NN2C(=O)CN2CCC(C)CC2)cc1 (stereo unspecified),-6,23
Cc1c(C)n(CC(O)CNC(C)c2ccccc2)c2ccccc12 (stereo unspecified),-4,31
COc1ccc(C=C2Oc3cc(OS(=O)(=O)c4ccccc4)ccc3C2=O)cc1OC,3,-7
CCCCCCN1C[C@@H](n2cc(C3CC3)nn2)[C@H](O)C[C@@H]1c1ccc(OC)cc1,0,36
Cc1nc2c(ccc3nc(NC(=O)c4ccc5c(c4)OCCO5)sc32)s1,1,69*
COc1cccc(/C=C2\CS/C(=C\c3cccc(OC)c3OC)C2=O)c1OC,-4,53*
CC1(C)C(C=C(Cl)Cl)C1C(=O)Nc1cccc(C(=O)O)c1 (stereo unspecified),-6,-3
Cc1cc(OCC(=O)N2CCCC2)nc(-c2ccc(F)cc2)n1,2,-10
CN1CCc2cc(C(CNC(=O)Cc3cccc4ccccc34)N3CCOCC3)ccc21 (stereo unspecified),-38,61*
CC(C)(C)N=C1Nc2ccccc2CNC12CCN(C(=O)c1ccco1)C2 (stereo unspecified),-2,22
COc1ccc(C2CC(=O)C3=C(C2)Nc2ccccc2NC3c2cccc([N+](=O)[O-])c2)cc1OC (stereo unspecified),14,32
COCc1cccc(NC(=O)c2cccc(Br)c2)c1,54*,-11
COc1ccc(-c2csc(Nc3ccc(Cl)cc3)n2)cc1F,5,95*
O=[N+]([O-])c1ccc2nc(Nc3ccc(Cl)c(Cl)c3)c(Nc3ccc(Cl)c(Cl)c3)nc2c1,.,-3
Cn1nc(C(=O)N2CCc3c(nc4cc(-c5ccccc5)[nH]n4c3=O)C2)c2ccccc21,3,61*
O=C(CCNc1ccc(F)c(Cl)c1)c1ccccc1,12,-7
CS(=O)(=O)N1CCC(c2noc(-c3cccc(F)c3)n2)CC1,0,-8
O=C(NC1CC1)C1CCN(C(=O)Nc2cccs2)CC1,-4,15
CCOc1ccccc1NC(=O)c1c(NCc2ccncc2)sc2c1CCC2,-21,29
CSc1ccc(N2CC(c3nnc(NC(=O)Cc4cccs4)o3)CC2=O)cc1 (stereo unspecified),-3,14
Clc1ccc(C2Cn3nc(-c4nc(-c5ccc6c(c5)OCO6)no4)cc3CO2)cc1 (stereo unspecified),-3,0
O=[N+]([O-])c1ccc2oc3c(c2c1)CCCC3,-3,-4
SMILES,Pf apPOL block,mHTT CaM bind
O=C(/C=C/c1ccccc1)Nc1c2c(nn1-c1cccc(Cl)c1)CSC2,-3,53*
COc1cn(CC(=O)Nc2ccc(C)c(Cl)c2)c(CN2CCN(C(C)=O)CC2)cc1=O,2,4
CCN(CCCNC(=O)CC(C(=O)N1CCc2ccccc21)n1ccnc1)c1cccc(C)c1 (stereo unspecified),-10,74*
COc1cc(/C=C2\C(=O)NN(c3ccc(I)cc3)C2=O)cc(OC)c1O,-3,61*
O=c1c(-[n+]2ccccc2)cc2[nH]c3ccccc3c2n1-c1ccccc1,-1,14
COc1cccc(NC(=O)N2C(=O)C(=O)c3cc(Br)ccc32)c1,28,73*
O=c1ccc(S(=O)(=O)N2CCOCC2)cn1Cc1cccc(Cl)c1,-1,-10
CCOC(=O)CNC(=O)N1CC2CCCN2c2ccccc21 (stereo unspecified),-3,16
CCN(Cc1ccccc1)S(=O)(=O)c1ccc(C(=O)Nc2nnc(C)o2)cc1,-16,74*
CN1C(=O)CC(C(=O)Nc2cccc(Cl)c2)SC1=Nc1ccccc1 (stereo unspecified),-15,11
Cc1ccc(NC(=O)C2CCCN(c3nnc4cccc(C)n34)C2)cc1F (stereo unspecified),-3,53*
CCOc1ccc(N2CC(c3nnc(NC(=O)c4ccc(Cl)cc4)o3)CC2=O)cc1 (stereo unspecified),-2,9
O=C1c2ccccc2C(=O)c2c1ccc(C(=O)Nc1cccc(Cl)c1)c2[N+](=O)[O-],-5,33
Cc1cccc(NC(c2ccc(Cl)cc2)c2ccc3cccnc3c2O)n1 (stereo unspecified),-12,98*
Cc1ccc(C(O)CNC(=O)C2(c3cccs3)CCCC2)o1 (stereo unspecified),-5,-14
O=C(C1CCN(c2nc3cccnc3s2)CC1)N1CCCCC1,-4,-2
CCN(CC)c1ccc(C2Oc3nc(SC)nnc3-c3ccccc3N2C(C)=O)c(OC)c1 (stereo unspecified),-10,59*
COc1ccc(Cl)cc1N(CC(=O)N1CCN(Cc2ccccc2)CC1)S(C)(=O)=O,-1,20
COc1ccc(OC)c(Nc2ncc3c(n2)CCN(Cc2cccc(C)c2)C3)c1,-3,64*
CN(C)C(CNS(=O)(=O)C1CC1)c1cn(C)c2ccccc12 (stereo unspecified),-3,-1
CCc1ccc(C2C(C#N)=C(N)N(c3ccc([N+](=O)[O-])cc3)C3=C2C(=O)CC(C)(C)C3)s1 (stereo unspecified),1,49
Nc1ccc(-c2c3ccccc3nc3cc(N)ccc23)cc1,-1,100*
Cc1cc(I)ccc1Nc1c([N+](=O)[O-])cc([N+](=O)[O-])c2cccnc12,-4,46
COc1ccc(N2CCN(C(=O)CC3CCN(C(=O)c4ccc(C)cc4)CC3)CC2)cc1,-1,20
COc1ccc(OC)c(/C=C2\N=C(c3ccc(Cl)c([N+](=O)[O-])c3)OC2=O)c1,-3,68*
SMILES,Pf apPOL block,mHTT CaM bind
Cc1noc(-c2cccc(C(F)(F)F)c2)c1C(=O)NCc1ccccn1,-1,6
CC(C)c1ccc(S(=O)(=O)N=C2C=CC(=O)C=C2)cc1,1,86*
CC(=O)Nc1ccc2c(c1)C1C=CCC1C(c1ccccc1F)N2 (stereo unspecified),-1,73*
CN(CC#CC(C)(C)O)Cc1ccccc1,-3,-4
COc1cc(C(CC(=O)N2CCCC2)c2c(OC)cc(OC)c3ccc(=O)oc23)cc(OC)c1OC (stereo unspecified),-1,14
Cc1cccn2cc(C(=O)NCc3ccc(F)cc3F)nc12,-1,-15
O=C(c1ccco1)N(CCCn1ccnc1)c1nc2c(Cl)cccc2s1,0,32
CC1(C)CC(=O)C2=C(C1)Nc1ccccc1N(C(=O)C(F)(F)F)C2c1cccc(O)c1 (stereo unspecified),-8,4
O=S(=O)(c1cccs1)n1nnc2ccccc21,-6,84*!
COc1ccc(C)cc1-n1cnc2cc(C(=O)NCC(OC)OC)ccc21,-2,5
CC(=O)N1CCN(C(=O)c2cc3sccc3n2Cc2ccccc2)CC1,-4,14
COc1ccc(NC(=O)N2CCC3(CC2)Nc2cc(F)ccc2-n2cccc23)c(OC)c1,-1,61*
CC(=O)N1c2ccccc2NC2=C(C(=O)CC(c3ccc(F)cc3)C2)C1c1cccnc1 (stereo unspecified),1,6
CC(=O)N1CCc2ccccc2C1C(=O)N1CCN(c2ccc(F)cc2)CC1 (stereo unspecified),-2,13
O=C(c1ccccc1)N1CCCC(c2ccnc(-c3ccccc3)n2)C1 (stereo unspecified),-3,31

# Bioassay records (PubChem)
